Measurements from the supplement of paper PMC11732987, “Enantioselective OTUD7B fragment discovery through chemoproteomics screening and high-throughput optimisation” (Communications Chemistry, 2025).

Experiments:
Experiment in all cases: log2 ratio of Biotin-Ahx-Ub-VS probe labelling (fragment/DMSO); higher = less target engagement (more negative = stronger competition), active = hit call of the paper (q ≤ 0.05, log2 ratio ≤ -1)
Conditions in all cases: compound concentration: 200 uM; treatment time: 3 h
[1] = target: T1, OTUD6B (UniProt Q8N6M0)
T1 sequence (whole entry): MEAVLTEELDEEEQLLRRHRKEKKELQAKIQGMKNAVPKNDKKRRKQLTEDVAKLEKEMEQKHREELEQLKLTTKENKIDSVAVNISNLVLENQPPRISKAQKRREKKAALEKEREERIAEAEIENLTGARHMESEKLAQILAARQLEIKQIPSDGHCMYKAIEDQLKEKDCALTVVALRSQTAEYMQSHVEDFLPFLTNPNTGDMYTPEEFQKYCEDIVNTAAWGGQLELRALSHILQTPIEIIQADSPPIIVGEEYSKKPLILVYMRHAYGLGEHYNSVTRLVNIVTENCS
How it was run: (§1)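 HEK293T lysate, 495 µg per sample in Tris/CHAPS/IGEPAL buffer with protease inhibitors, was treated in triplicate with fragment at 200 µM or vehicle for 3 h and then with Biotin-Ahx-Ub-VS at 0.5 µM final for 1 h. Labelled DUBs were NeutrAvidin-enriched, digested with LysC and trypsin, and run by diaPASEF LC-MS/MS. Spectronaut label-free quantities were global-median-normalised, and values are average log2 fragment/vehicle ratios by unpaired t-test on proteins with ≥2 unique peptides.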

[2] = target: T2, OTUD7B (UniProt Q6GQQ9)
T2 sequence (whole entry): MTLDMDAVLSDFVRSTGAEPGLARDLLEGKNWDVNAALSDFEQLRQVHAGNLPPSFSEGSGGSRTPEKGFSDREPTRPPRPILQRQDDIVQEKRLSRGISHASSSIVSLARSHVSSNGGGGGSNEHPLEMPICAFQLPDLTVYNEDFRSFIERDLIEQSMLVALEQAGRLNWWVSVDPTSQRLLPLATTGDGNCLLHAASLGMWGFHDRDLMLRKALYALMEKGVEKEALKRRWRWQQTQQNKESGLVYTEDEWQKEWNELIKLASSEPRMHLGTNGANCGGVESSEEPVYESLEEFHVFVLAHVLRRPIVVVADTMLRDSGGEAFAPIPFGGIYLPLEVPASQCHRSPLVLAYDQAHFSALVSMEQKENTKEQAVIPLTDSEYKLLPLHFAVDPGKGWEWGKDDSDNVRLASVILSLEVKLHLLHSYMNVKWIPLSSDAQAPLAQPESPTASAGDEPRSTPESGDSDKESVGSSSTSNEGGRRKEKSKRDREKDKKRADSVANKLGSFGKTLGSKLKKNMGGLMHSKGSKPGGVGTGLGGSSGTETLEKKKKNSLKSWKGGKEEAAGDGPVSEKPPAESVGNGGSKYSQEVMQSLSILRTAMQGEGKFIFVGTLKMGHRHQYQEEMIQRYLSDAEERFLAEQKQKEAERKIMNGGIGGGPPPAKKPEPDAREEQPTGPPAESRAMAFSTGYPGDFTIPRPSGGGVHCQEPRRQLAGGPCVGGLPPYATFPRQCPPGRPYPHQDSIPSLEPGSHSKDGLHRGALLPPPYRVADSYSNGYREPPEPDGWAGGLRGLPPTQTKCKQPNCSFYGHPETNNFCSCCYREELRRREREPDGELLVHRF
How it was run: as §1

[3] = target: PRPF8 (UniProt Q6P2Q9)
How it was run: as §1

[4] = target: T3, PSMD7 (UniProt P51665)
T3 sequence (whole entry): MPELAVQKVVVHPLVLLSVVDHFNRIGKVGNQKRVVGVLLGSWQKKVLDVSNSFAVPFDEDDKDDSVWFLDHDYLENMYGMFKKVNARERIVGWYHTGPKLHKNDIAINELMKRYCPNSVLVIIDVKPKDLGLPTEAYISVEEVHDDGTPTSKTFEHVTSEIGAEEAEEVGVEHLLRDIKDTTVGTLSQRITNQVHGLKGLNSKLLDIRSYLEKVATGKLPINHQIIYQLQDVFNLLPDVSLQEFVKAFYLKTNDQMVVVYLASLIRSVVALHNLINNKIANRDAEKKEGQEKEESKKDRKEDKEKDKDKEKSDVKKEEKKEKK
How it was run: as §1

[5] = target: UCHL1 (UniProt P09936)
Chain of UCHL1 (P09936 whole entry, looked up): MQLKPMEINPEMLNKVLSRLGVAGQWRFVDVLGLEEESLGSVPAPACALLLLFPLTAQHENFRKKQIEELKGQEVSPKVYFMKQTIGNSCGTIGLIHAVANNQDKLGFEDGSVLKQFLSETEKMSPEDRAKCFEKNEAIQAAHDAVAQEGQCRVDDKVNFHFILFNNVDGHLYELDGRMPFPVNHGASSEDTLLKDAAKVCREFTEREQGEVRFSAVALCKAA
How it was run: as §1

[6] = target: T4, UCHL3 (UniProt P15374)
T4 sequence (whole entry): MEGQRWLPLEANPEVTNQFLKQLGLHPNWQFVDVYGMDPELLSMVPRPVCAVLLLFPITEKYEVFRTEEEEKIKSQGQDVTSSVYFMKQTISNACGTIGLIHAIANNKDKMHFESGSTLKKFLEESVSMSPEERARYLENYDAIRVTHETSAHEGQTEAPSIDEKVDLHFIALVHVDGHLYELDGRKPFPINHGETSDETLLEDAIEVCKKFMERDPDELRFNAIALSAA
How it was run: as §1

[7] = target: T5, UCHL5 (UniProt Q9Y5K5)
T5 sequence (whole entry): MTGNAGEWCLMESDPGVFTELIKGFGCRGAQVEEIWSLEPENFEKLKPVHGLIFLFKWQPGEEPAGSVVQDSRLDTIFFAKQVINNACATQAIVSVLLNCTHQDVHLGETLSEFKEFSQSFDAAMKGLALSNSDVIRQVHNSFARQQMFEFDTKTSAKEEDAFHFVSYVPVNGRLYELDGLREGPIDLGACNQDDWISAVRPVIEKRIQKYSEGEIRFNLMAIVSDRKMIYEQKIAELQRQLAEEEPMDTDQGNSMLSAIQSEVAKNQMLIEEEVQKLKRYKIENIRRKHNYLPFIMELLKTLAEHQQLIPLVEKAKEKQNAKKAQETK
How it was run: as §1

[8] = target: USP10 (UniProt Q14694)
Chain of USP10 (Q14694 whole entry): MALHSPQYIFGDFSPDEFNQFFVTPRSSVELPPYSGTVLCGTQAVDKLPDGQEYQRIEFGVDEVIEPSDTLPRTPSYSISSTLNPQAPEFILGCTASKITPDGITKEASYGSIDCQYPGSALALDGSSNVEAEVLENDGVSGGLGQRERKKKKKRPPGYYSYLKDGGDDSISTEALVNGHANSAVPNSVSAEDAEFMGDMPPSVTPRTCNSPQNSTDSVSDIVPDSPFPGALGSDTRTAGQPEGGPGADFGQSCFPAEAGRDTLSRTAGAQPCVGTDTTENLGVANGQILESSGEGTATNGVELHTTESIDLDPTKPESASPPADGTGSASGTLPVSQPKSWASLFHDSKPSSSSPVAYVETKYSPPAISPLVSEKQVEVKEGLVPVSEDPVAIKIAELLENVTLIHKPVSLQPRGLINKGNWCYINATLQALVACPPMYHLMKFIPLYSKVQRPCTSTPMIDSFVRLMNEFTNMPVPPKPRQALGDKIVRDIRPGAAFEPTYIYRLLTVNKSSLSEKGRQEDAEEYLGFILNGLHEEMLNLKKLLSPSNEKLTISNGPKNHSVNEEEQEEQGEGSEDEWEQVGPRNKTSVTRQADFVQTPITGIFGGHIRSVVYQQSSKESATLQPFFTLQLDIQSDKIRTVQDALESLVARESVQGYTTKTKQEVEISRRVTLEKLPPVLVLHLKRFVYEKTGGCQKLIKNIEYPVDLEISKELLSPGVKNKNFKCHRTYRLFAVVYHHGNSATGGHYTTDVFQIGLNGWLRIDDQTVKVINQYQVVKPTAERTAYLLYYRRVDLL
How it was run: as §1

[9] = target: T6, USP15 (UniProt Q9Y4E8)
T6 sequence (whole entry): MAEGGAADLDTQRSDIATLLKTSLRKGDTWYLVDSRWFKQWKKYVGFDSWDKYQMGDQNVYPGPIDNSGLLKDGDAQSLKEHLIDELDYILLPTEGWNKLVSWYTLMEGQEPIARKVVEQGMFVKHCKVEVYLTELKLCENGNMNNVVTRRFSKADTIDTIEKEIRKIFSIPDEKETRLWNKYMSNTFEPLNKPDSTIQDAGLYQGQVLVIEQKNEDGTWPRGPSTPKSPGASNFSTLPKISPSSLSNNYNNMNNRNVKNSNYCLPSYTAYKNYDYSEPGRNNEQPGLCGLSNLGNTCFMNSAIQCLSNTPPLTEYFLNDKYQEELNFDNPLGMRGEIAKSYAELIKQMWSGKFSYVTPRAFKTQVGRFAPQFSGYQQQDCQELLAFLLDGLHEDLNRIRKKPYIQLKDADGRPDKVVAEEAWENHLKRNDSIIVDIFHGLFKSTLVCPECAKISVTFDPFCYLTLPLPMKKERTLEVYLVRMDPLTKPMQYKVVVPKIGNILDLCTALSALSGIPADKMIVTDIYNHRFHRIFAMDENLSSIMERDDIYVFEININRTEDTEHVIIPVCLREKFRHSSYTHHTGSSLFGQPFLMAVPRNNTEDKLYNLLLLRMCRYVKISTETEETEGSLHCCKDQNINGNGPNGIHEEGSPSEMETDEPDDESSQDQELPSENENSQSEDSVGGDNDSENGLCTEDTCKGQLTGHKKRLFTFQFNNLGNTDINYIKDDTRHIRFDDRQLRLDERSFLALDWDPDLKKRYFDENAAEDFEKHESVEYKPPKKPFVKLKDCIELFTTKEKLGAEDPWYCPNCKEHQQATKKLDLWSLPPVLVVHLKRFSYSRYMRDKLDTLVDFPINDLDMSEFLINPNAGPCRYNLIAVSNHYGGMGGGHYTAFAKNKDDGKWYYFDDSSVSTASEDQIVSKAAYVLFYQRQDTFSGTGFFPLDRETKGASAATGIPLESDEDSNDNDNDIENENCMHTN
How it was run: as §1

[10] = target: USP16 (UniProt Q9Y5T5)
Chain of USP16 (Q9Y5T5 whole entry, looked up): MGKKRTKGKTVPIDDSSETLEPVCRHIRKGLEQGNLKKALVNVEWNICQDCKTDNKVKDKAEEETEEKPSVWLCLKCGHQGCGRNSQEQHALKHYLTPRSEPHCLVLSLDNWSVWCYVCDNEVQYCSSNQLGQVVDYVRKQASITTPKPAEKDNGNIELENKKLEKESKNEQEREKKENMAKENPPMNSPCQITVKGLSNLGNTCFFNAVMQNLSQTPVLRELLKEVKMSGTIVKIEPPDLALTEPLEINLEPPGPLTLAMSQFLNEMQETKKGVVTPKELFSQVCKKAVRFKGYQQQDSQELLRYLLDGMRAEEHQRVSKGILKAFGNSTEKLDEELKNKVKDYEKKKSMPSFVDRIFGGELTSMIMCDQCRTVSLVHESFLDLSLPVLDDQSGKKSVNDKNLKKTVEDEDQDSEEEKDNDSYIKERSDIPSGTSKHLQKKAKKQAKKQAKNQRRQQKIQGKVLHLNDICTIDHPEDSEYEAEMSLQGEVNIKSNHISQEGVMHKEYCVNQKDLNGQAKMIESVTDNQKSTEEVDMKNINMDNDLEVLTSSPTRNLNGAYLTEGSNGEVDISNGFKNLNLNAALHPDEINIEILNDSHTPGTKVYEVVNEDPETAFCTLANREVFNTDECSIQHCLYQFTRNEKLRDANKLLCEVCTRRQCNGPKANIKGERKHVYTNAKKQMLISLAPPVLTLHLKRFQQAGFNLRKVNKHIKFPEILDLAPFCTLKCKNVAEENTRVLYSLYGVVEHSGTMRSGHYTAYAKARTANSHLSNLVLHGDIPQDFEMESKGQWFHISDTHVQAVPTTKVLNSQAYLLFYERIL
How it was run: as §1

Measured: log2 ratio of Biotin-Ahx-Ub-VS probe labelling

Cc1cnc2[nH]cc(CCNC(=O)CCl)c2c1
inactive: [1] 0.00839 | [2] -0.562 | [3] -0.0916 | [4] -0.297 | [5] -0.85 | [6] 0.0619 | [7] -0.065 | [8] -0.0977 | [9] -0.336 | [10] 0.0147
